Experimental data published in PubChem BioAssay (NCATS).
Inconclusive results are not listed. Entries that show only a call come without a potency. Active and inactive are the calls of the source. The call rests on the fitted dose curve; in most records, active means well fitted cell-killing curve with a large enough effect; inconclusive means small, poorly fitted or top-dose-only effect; inactive means flat fitted curve, though single readings scatter.
Potency means the concentration at half of the fitted maximal effect.

Experiment: Cell Viability - LYMP2-024 (AID 988); further: nearly all actives have a fitted effect of over 60% in size
Conditions: LYMP2-024 lymphoblastoid cell viability; series mostly up to 92.2 µM
From the text: NIH Chemical Genomics Center [NCGC]
NIH Molecular Libraries Screening Centers Network [MLSCN]
National Institutes of Environmental Health Sciences [NIEHS]
National Toxicology Program [NTP]
We have developed a 1536-well cell-based assay for quantitative high throughput screening (qHTS) against a number of cell lines to determine in vitro cytotoxicity of small molecules. This particular assay uses a human lymphoblastoid cell line (LYMP2-024) purchased from Coriell Institute for Medical Research.
NCGC Assay Protocol Summary:
The CellTiter-Glo luminescent cell viability assay (Promega) is a homogeneous method to measure the number of viable cells in culture. The end point readout of this assay is based on quantitation of intracellular ATP, an indicator of metabolic activity, using the luciferase reaction. Luciferase catalyzes the oxidation of beetle Luciferin to oxyluciferin and light in the presence of ATP. The luminescent signal is proportional to amount of ATP present.
Using the CellTiter-Glo luminescent cell viability assay, the amount of cellular ATP was measured in the lymphoblastoid cell line with complete culture medium following compound treatment for 24 hours. The assay was performed in opaque white Kalypsys 1536-well plates. In the screen, tetraoctylammonium bromide was used as positive control. Library compounds were measured for their ability to cause acute toxicity in the cell line, as reflected by a decrease in intracellular ATP levels, in a concentration-dependent manner. […] AC50 values were determined from concentration-response data modeled with the standard Hill equation.
qHTS protocol for CellTiter Glo lymphoblastoid cellular assay
[Step] [Parameter] [Value] [Description]
1. Reagent; 5 uL; 2500 lymphoblastoid cells/well
2. Time; 5 hr; 37 C incubation
4. Controls; 23 nL; Tetraoctylammonium bromide 6.4pM to 92 uM
5. Time; 24 hr; 37 C incubation
6. Reagent; 5 uL; CellTiter Glo reagent
7. Time; 30 min; Room Temperature
8. Detection; Luminescence; Viewlux plate reader
Keywords: cell viability, cytotoxicity, lymphoblastoid cell line, luminescence, NTPHTS, NTPHTS_NCGC, NIEHS, DSSTox, MLSMR, MLSCN, NIH Roadmap, qHTS, NCGC
For `CN(C)c1ccc(C(=C2C=CC(=[N+](C)C)C=C2)c2ccc(N(C)C)cc2)cc1`, the Potency was 2 µM (active). For `Cc1cc(NS(=O)(=O)c2ccc(N)cc2)no1`, the Potency was “inactive”. For `Cc1ccnc2c1NC(=O)c1cccnc1N2C1CC1`, the Potency was “inactive”. For `O=C(N[C@H](CO)[C@H](O)c1ccc([N+](=O)[O-])cc1)C(Cl)Cl`, the Potency was “inactive”. With `CC[C@H](C)C(=O)O[C@H]1C[C@@H](C)C=C2C=C[C@H](C)[C@H](CC[C@@H]3C[C@@H](O)CC(=O)O3)[C@H]21` the Potency was “inactive”. With `NNC(=O)c1ccncc1` the Potency was “inactive”. In the case of `CC1=NN(c2ccccc2)C(=O)C1`, the Potency is reported as “inactive”. In the case of `Cc1nnc(NS(=O)(=O)c2ccc(N)cc2)s1`, the Potency is reported as “inactive”. In the case of `NC(N)=NC(N)=NCCc1ccccc1`, the Potency is reported as “inactive”. In the case of `O=C(O)c1cc(=O)[nH]c(=O)[nH]1`, the Potency is reported as “inactive”. For `Cc1noc(NS(=O)(=O)c2ccc(N)cc2)c1C`, the Potency was “inactive”. In the case of `CCc1cc(C(N)=S)ccn1`, the Potency is reported as “inactive”. In the case of `C[C@]12C=CC(=O)C=C1CC[C@@H]1[C@@H]2C(=O)C[C@@]2(C)[C@H]1CC[C@]2(O)C(=O)CO`, the Potency is reported as “inactive”. For `Cc1ncc([N+](=O)[O-])n1CCO`, the Potency was “inactive”. For `COc1ccc2cc3[n+](cc2c1OC)CCc1cc2c(cc1-3)OCO2`, the Potency was 39.8 µM (active).
